Hits are enriched below; roughly 9% of the tested compounds scored in any of these assays.
PLK1 PBD inh: PLK1 (human) polo-box domain binding inhibition | Plk1 PBD binding of FITC phosphopeptide, fluorescence polarization | Potency, µM, inactives show max response, negative = inhibition, actives largely listed as inhibitors | 360,000 tested, 2.8% active; further: series mostly up to about 57 µM; on the % scale 0 is the no-effect control and ±100 the full control effect; nearly all actives have a fitted effect of over 65% in size
HP1b chromo inh: blocks HP1-beta chromodomain binding to methylated histone tails; P83916; AlphaScreen HP1-beta / biotin-H3K9me3 peptide binding; Potency, µM (top dose mostly 114 µM), without a hit: at the highest dose activity change, negative = inhibition, hits mostly inhibitors; 390,000 tested, 0.56% active; further: nearly all actives have a fitted effect of over 70% in size
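HP1-beta protein (50 nM final) preincubated 30 min at room temperature with biotinylated H3(1-18)K9me3 peptide (50 nM) in PBS pH 7.4, 0.01% Tween-20, then compound added for 30 min. AlphaScreen streptavidin donor/nickel chelate acceptor beads (10 ug/mL final), 30 min dark, luminescence read.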
JMJD2A Tudor: blocks the human JMJD2A Tudor domain; O75164; AlphaScreen JMJD2A-Tudor / H3K4me3 peptide binding; Potency, µM (doses to about 114 µM), for the others: at the highest dose activity change, negative = inhibition, hits mostly inhibitors; 390,000 tested, 4.4% active; AID 504339; further: on the % scale 0 is the no-effect control and ±100 the full control effect; nearly all actives have a fitted effect of over 50% in size
Target sequence (O75164 whole entry, looked up, the tested form may be a part): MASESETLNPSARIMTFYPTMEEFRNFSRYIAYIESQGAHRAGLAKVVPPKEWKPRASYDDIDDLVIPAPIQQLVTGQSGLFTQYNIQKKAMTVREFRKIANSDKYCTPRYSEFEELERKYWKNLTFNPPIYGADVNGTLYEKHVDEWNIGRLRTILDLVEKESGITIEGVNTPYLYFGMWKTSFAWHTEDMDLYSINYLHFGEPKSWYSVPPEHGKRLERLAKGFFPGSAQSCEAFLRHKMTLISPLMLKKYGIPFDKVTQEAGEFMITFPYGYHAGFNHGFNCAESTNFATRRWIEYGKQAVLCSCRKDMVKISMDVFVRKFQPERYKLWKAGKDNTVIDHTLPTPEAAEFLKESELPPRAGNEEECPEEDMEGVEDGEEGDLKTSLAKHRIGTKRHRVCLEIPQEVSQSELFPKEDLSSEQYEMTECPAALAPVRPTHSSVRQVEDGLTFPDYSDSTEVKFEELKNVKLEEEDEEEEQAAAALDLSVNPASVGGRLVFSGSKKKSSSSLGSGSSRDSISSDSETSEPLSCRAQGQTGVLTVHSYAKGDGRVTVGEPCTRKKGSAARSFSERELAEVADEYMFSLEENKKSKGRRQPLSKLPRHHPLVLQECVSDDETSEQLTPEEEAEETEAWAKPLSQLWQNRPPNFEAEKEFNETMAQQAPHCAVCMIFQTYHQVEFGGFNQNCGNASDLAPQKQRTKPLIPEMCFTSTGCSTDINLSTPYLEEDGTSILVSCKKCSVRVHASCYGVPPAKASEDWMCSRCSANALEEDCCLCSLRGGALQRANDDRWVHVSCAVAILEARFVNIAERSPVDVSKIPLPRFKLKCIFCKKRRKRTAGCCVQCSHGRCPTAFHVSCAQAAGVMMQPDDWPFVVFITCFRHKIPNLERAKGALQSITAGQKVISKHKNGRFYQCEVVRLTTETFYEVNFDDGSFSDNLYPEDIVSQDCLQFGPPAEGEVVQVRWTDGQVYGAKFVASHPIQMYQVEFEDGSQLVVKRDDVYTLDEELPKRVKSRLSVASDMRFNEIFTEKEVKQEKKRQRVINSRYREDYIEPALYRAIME
G9a block: G9a (human) methyltransferase inhibition; Q96KQ7; G9a H3K9 monomethylation, AlphaScreen, 2 h; Potency, µM (top dose mostly 102 µM), inactives show at the highest dose activity, negative = inhibition, hits mostly inhibitors; 350,000 tested, 8.8% active; AID 504332; further: on the % scale 0 is the no-effect control and ±100 the full control effect; nearly all actives have a fitted effect of over 75% in size
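Readings reflect AlphaScreen signal from monomethyl-H3K9 antibody detection. HMT at 20 nM; substrate b-H3K9 500 nM; cofactor SAM 20 uM; 2 h RT reaction; compounds tested as titrations in qHTS with 15 min preincubation.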
BAZ2B block: inhibitors of human BAZ2B bromodomain; Q9UIF8; AlphaScreen BAZ2B-H3K14Ac peptide displacement; Potency, µM (titrated, usually from 114 µM), for inactives: at the highest dose activity change, negative = inhibition, hits mostly inhibitors; 360,000 tested, 4.4% active; AID 504333; further: on the % scale 0 is the no-effect control and ±100 the full control effect; nearly all actives have a fitted effect of over 60% in size
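BAZ2B 50 nM plus b-H3(5-23)K14Ac 50 nM, PBS pH 7.4/0.01% Tween-20, 30 min RT; compound added (max 110 uM), 30 min RT; streptavidin donor/Ni-chelate acceptor beads 10 ug/mL final, 20 min dark; AlphaScreen read.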
ALOX12 inh: ALOX12 (human) lipoxygenase inhibition; P18054; Potency, µM (highest dose often 108 µM), inactives show top-dose activity change, negative = inhibition, hits mostly inhibitors; purified 12hLO, xylenol orange hydroperoxide absorbance; 580,000 tested, 1.1% active; further: on the % scale 0 is the no-effect control and ±100 the full control effect
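Purified human 12hLO (150 nM final) in 25 mM Hepes, 0.01% Triton X-100, pH 7.0 was preincubated 15 min at room temperature with compound. Then 40 uM arachidonic acid was added, 30 min. Hydroperoxide was read by Fe-XO absorbance ratio 573/405 nm.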
An asterisk follows results filed as active; i = inactive; ? = inconclusive; . = not tested or not shown; [ ] = dose if it differs, or a comment. The call rests on the fitted dose curve; in most records, active means well fitted curve in the direction sought with a large enough effect; inconclusive means small, poorly fitted or top-dose-only effect, or another doubt; inactive means no such curve, though single readings can be large; an effect the other way counts as inactive or inconclusive. Potency means the concentration at half of the fitted maximal effect.

SMILES	PLK1 PBD inh	HP1b chromo inh	JMJD2A Tudor	G9a block	BAZ2B block	ALOX12 inh
COc1ccc2[nH]c3c(c2c1)CCN1C(=O)C(CC(=O)NCCCN(C)C)C[C@H](C(=O)N2CCCCC2)[C@@]31C (stereo not given in full)	-11%	1%	-15%	.	.	-4%
Cn1nnc(NC(=O)c2ccccc2F)n1	-6%	13%	-12%	-9%	-3%	?
c1ccc(Cn2nnnc2C(c2cccs2)N2CCSCC2)cc1 (stereo not given)	-9%	-2%	-15%	24%[59 µM]	6%	-13%
C/C(=N/NC(=O)CNC(=O)c1ccccn1)c1cccc([N+](=O)[O-])c1	?	24%	0%	18µM*	?	-3%
Cc1ccc(NC(=S)NCCc2c[nH]c3ccccc23)cc1	-4%	-33%	?	39%[0.501 µM]	?	?
COc1cc(/C=C/C(=O)O)cc(S(=O)(=O)Nc2ccc3nc(SC)sc3c2)c1OC	-1%	14%	-14%	40µM*	.	0%
CN(C)c1ccc(C=Cc2ccnc3c(O)cccc23)cc1	15%	.	.	.	.	11µM*
N#Cc1nc(-c2ccc(S(=O)(=O)N3CCCC3)cc2)oc1N1CCN(c2ccccc2)CC1	.	.	.	.	.	-3%
Cc1cc(C)c2c(=O)[nH]c(SCC(=O)c3ccc(C)c(C)c3)nc2n1	0%	24%	2%	50µM*	-13%	?
CCSc1ncc(/C=N/Nc2ccc(F)cc2)n1C	-15%	-12%	?	25µM*	?	1%
O=C(CCn1nc(-c2ccc(Cl)cc2)c2ccccc2c1=O)N1CCCC1	.	.	.	.	.	-2%
CC(=O)Nc1ccc(SCc2c(C)noc2C)cc1	21µM*	48%	-5%	-5%	1%	0%
CCN(CCCNC(=O)CCc1nc(-c2ccc(C)cc2)no1)c1cccc(C)c1	24µM*	?	-26%[11.4 µM]	45µM*	?	-2%
COc1cc(C2/C(=C(\O)c3ccc4c(c3)CC(C)O4)C(=O)C(=O)N2CCCn2ccnc2)cc(OC)c1OC (stereo not given)	-1%	20%	-32%	6%	?	-25%
CCc1ccc(OCCCSc2nc(-c3ccc(C(C)(C)C)cc3)nc3cc(=O)[nH]n23)cc1	.	-25%	25µM*	12%[59 µM]	50µM*	-24%
O=C(CSc1n[nH]c(-c2cccnc2)n1)Nc1cccc(Cl)c1	1%	82%	-9%	50µM*	2%	-1%
CN(C)C(=O)NC(Nc1cccc([N+](=O)[O-])c1)C(Cl)(Cl)Cl (stereo not given)	30µM*	-10%	-20%	?	0%	-9%
CCCCC(c1nnnn1CC1CCCO1)N1CCN(c2nc3ccccc3s2)CC1 (stereo not given)	?	62%	-18%[11.4 µM]	28µM*	50µM*	?
Cc1ccc2[nH]c3c(c2c1)CCCC3NCCO (stereo not given)	-9%	-16%	?	50µM*	?	-27%
CCc1ccccc1NC(=O)c1cccc(NC(=O)/C=C/c2ccco2)c1	-4%	-2%	-27%	?	-37%	-31%
Cc1ccc(S(=O)(=O)Nc2ccc(F)c(F)c2O)cc1	3%	.	.	.	.	?
CCCC(=O)NC(=S)Nc1ccc(Cl)cn1	-24%	-14%	-12%	?	-1%	-16%
N#Cc1c2n(c3c(=O)n(CC(=O)c4ccc([N+](=O)[O-])cc4)cnc13)CCCCC2	-3%	2%	-21%	-1%	-12%	-2%
NS(=O)(=O)c1ccc(CCNCC(=O)NC2CC2)cc1	2%	?	4.5µM*	50µM*	?	0%
COC(=O)[C@]12CCCCC=C1N(Cc1ccccc1)C(=O)[C@H](CC(=O)NCc1ccc(OC)c(OC)c1)C2	-13%	.	.	.	.	-3%
SMILES	PLK1 PBD inh	HP1b chromo inh	JMJD2A Tudor	G9a block	BAZ2B block	ALOX12 inh
CCC(C)NC(=O)CN1C(=O)N(c2c(C)cccc2C)S(=O)(=O)c2ccccc21 (stereo not given)	.	.	.	.	.	-7%
CCOc1cc2[nH]c(=O)n(CCCN3CCN(c4ccc(OC)cc4)CC3)c(=O)c2cc1OCC	4%	-22%	?	10µM*	?	-10%
COc1ccc(Nc2cc(C)nc(NCc3ccccc3)n2)cc1	4%	-31%	?	50µM*	-36%	?
COc1ccc(OC(=O)C2CC(=O)N(c3ccc(C)cc3)C2)cc1 (stereo not given)	-3%	25%	15%	?	1%	-2%
Cc1ccc(S(=O)(=O)Nc2c(C)nc3nc(C)[nH]n3c2=O)cc1	-13%	-6%	?	79µM*	10%	-1%
O=C1c2ccccc2C(=O)N1/N=C/c1ccc(Oc2ccc([N+](=O)[O-])cn2)cc1	-13%	18%	-21%	125%[59 µM]	13%	36%
O=S(=O)(/N=C(\Nc1ccc(F)cc1)C(F)(F)F)c1ccccc1	-6%	5%	?	.	?	-9%
COc1ccccc1NC(=O)CSc1nc(=O)n(Cc2cccnc2)c2c1CCC2	.	.	.	.	.	-1%
CN1CCN(c2ccc(NC(=O)c3ccc(-c4cccc([N+](=O)[O-])c4)o3)cc2)CC1	-8%	?	?	?	45µM*	-17%
O=C(COc1ccc(Cl)cc1Cl)NCc1ccco1	-1%	11%	-23%	56µM*	-36%	?
O=C(O)c1cccc(NC2=Nc3cccc4cccc2c34)c1	-11%	17%	-10%	?	-3%	?
CC(C)(C)Cc1nnc(NC(=O)CN2C(=O)c3ccccc3C2=O)s1	?	?	-1%	35µM*	-26%	?
O=C(N/C(=C/c1ccco1)C(=O)N1CCCCCC1)c1ccccc1	-7%	-15%	-16%	45µM*	2%	13%
Nc1ccc(N=Nc2ccccc2)c2cccnc12	4%	16µM*	32µM*	13µM*	7.9µM*	230%
COc1cc(/C=C/C(C)=O)cc(OC)c1OC	30µM*	-16%	-10%[11.4 µM]	-2%	3%	-6%
CN(C)c1ccc(-c2noc(C3CCN(S(=O)(=O)c4cccc(Cl)c4)CC3)n2)cc1	-8%	2%	?	?	?	-12%

Screens as filed in PubChem.
